According to article PMC5540273 (PLoS ONE, 2017):

Experiments:
Conditions in all cases: concentration: 1 μM, replicates: in singlicate; n = 1
RIOK1 = tested on: RIOK1
RIOK2 = tested on: RIOK2
RIOK3 = tested on: RIOK3
RIPK1 = tested on: RIPK1
RIPK2 = tested on: RIPK2
RIPK4 = tested on: RIPK4
RIPK5 = tested on: RIPK5
ROCK1 = tested on: ROCK1
ROCK2 = tested on: ROCK2
ROS1 = tested on: ROS1
[1] = tested on: RPS6KA4(Kin.Dom.1-N-terminal)
[2] = tested on: RPS6KA4(Kin.Dom.2-C-terminal)
[3] = tested on: RPS6KA5(Kin.Dom.1-N-terminal)
[4] = tested on: RPS6KA5(Kin.Dom.2-C-terminal)
[5] = tested on: T1, RSK1(Kin.Dom.1-N-terminal)
T1 construct: gene RPS6KA1

[6] = tested on: T2, RSK1(Kin.Dom.2-C-terminal)
T2 construct: gene RPS6KA1

[7] = tested on: T3, RSK2(Kin.Dom.1-N-terminal)
T3 construct: gene RPS6KA3

[8] = tested on: T4, RSK2(Kin.Dom.2-C-terminal)
T4 construct: gene RPS6KA3

[9] = tested on: T5, RSK3(Kin.Dom.1-N-terminal)
T5 construct: gene RPS6KA2

[10] = tested on: T6, RSK3(Kin.Dom.2-C-terminal)
T6 construct: gene RPS6KA2
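Further: KINOMEscan kinase panel screen.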

Structure (SMILES)	%Inh (RIOK1) [%]	%Inh (RIOK2) [%]	%Inh (RIOK3) [%]	%Inh (RIPK1) [%]	%Inh (RIPK2) [%]	%Inh (RIPK4) [%]	%Inh (RIPK5) [%]	%Inh (ROCK1) [%]	%Inh (ROCK2) [%]	%Inh (ROS1) [%]	%Inh [1] [%]	%Inh [2] [%]	%Inh [3] [%]	%Inh [4] [%]	%Inh [5] [%]	%Inh [6] [%]	%Inh [7] [%]	%Inh [8] [%]	%Inh [9] [%]	%Inh [10] [%]
Nc1ncc(-c2cn[nH]c2)c2scc(-c3ccc4c(c3)CCN4C(=O)Cc3ccccc3)c12 [GSK2593067]	75	86	57	100	94.6	0	10	41	36	9	37	0	24	0	22	2	0	2	31	0
Cc1cccc(Nc2nc(N[C@H]3CCCC[C@H]3N)ncc2C(N)=O)c1.Cl [GSK986310]	48	42	42	7	2	68	17	85	82	62	32	0	22	0	46	20	53	28	23	12
Cc1ccc(-c2ccc3occ(-c4ccc(S(C)=O)cc4)c3c2)nn1 (centres unmarked)	0	10	0	0	0	0	0	6	0	0	1	0	22	0	0	0	0	9	0	0
COc1cccc2c(-c3ccncc3)c(-c3ccc(F)cc3)nn12 [GW468513]	32	13	26	0	56	8	0	0	28	0	4	0	23	0	0	48	0	20	3	0
Cc1ccc(NC(=O)c2ccnc(N3CCCCC3)c2)cc1-c1ccc(C(=O)NCC2CC2)cc1 [GW775610]	50	0	35	43	0	36	0	25	7	10	0	0	0	0	0	100	0	0	16	15
COc1cccc(-c2nc(-c3ccccc3)[nH]c2-c2ccncc2)c1 [SB-610250]	18	0	0	0	75	11	0	24	13	0	2	0	7	41	19	7	12	26	11	0
CN(C)CCNS(=O)(=O)c1ccc(-c2ccnc3[nH]ccc23)cc1 [GSK977620]	78	78	64	0	0	3	0	99.6	98.3	48	30	73	44	68	30	31	60	9	32	21
CC(C)(C)c1ccc(C(=O)Nc2cn3cc(-n4ccnc4)ccc3n2)cc1	0	6	0	2	24	0	34	0	0	0	0	22	10	31	0	0	25	0	0	0
Cl.O=C(Nc1ccc(Oc2ccc3[nH]c(NC(=O)c4ccco4)nc3c2)cc1)Nc1cc(C(F)(F)F)ccc1F [GW683134]	1	7	0	86	43	6	0	78	23	3	16	0	14	6	0	16	3	3	54	9
COC(=O)Nc1nc2ccc(Oc3ccc(NC(=O)Nc4cc(C(F)(F)F)ccc4F)cc3)cc2[nH]1.Cl [GW654607]	2	0	21	74	81	18	0	43	16	6	15	0	0	0	0	13	0	35	12	0
CS(=O)(=O)c1cccc(CNc2nc(Nc3ccc4c(c3)CCC(=O)N4)ncc2C(F)(F)F)c1	62	0	59	0	2	17	0	0	0	31	26	0	0	5	44	0	80	0	59	0
Cn1cc(-c2ccc3c(c2)CCN3C(=O)Cc2cc(F)cc(F)c2F)c2c(N)ncnc21 [GSK2634140]	39	15	13	99.7	0	0	54	36	30	34	19	0	20	0	21	0	12	0	12	0
COc1ccc(NC(=O)c2ccoc2)cc1-c1ccc(C(=O)NCC2CC2)cc1 [GW810437]	8	1	5	0	4	34	14	36	0	0	18	0	4	8	0	21	22	0	0	27
CC(C)c1nc(-c2ccc(F)c(NS(=O)(=O)c3c(F)cccc3F)c2)c(-c2ccnc(Nc3ccc(N4CCOCC4)nc3)n2)s1 [GSK1804250]	30	13	84	0	97.6	0	19	12	2	17	6	0	15	3	25	9	22	27	24	6
O=C(Nc1c(F)cccc1F)c1cc(C(=O)c2ccccc2F)c[nH]1 [GSK1326180]	11	4	6	0	0	0	0	0	9	0	8	0	4	0	5	0	1	24	0	10
CN(C)CCOc1ccc(-c2cc(-c3ccc(Cl)c(O)c3)c(-c3ccncc3)[nH]2)cc1.Cl.Cl [SB-684387]	0	32	0	36	88	7	13	99.2	98.9	10	0	23	0	33	10	23	3	8	4	0
Cc1ccc(NC(=O)c2cccc(N3CCCCC3)c2)cc1-c1ccc(C(=O)NCC2CC2)cc1 [GSK1917008]	34	15	0	13	6	29	0	2	0	6	28	0	33	8	18	1	15	21	12	5
CCn1c(-c2nonc2N)nc2c(-c3ccccc3)ncc(OCCCN)c21.O=C(O)C(F)(F)F.O=C(O)C(F)(F)F [GSK260205]	7	15	0	0	30	10	0	91.7	98.4	0	0	0	31	8	19	50	80	0	99.7	1
CN(c1ccc(F)c(NC(=O)c2cccc(OC(C)(C)C#N)c2Cl)c1)c1ccc2nc(NC(=O)C3CC3)sc2n1	0	71	27	0	36	2	0	0	0	0	0	0	11	6	0	1	0	59	0	0
COc1cc(Nc2nccc(N3CCC(NS(=O)(=O)c4ccc(NC(C)=O)cc4)CC3)n2)cc(OC)c1OC [GSK1379825]	76	66	59	81	80	48	0	28	26	48	0	0	27	0	0	0	5	24	11	2

Structure (SMILES)	%Inh (RIOK1) [%]	%Inh (RIOK2) [%]	%Inh (RIOK3) [%]	%Inh (RIPK1) [%]	%Inh (RIPK2) [%]	%Inh (RIPK4) [%]	%Inh (RIPK5) [%]	%Inh (ROCK1) [%]	%Inh (ROCK2) [%]	%Inh (ROS1) [%]	%Inh [1] [%]	%Inh [2] [%]	%Inh [3] [%]	%Inh [4] [%]	%Inh [5] [%]	%Inh [6] [%]	%Inh [7] [%]	%Inh [8] [%]	%Inh [9] [%]	%Inh [10] [%]
O=C(Nc1n[nH]c2nc(-c3cccc(O)c3)ccc12)C1CC1 [SB-711805]	53	11	59	14	5	37	7	2	0	0	0	51	0	0	0	0	30	0	0	0
Nc1ncnc2scc(-c3ccc(NC(=O)Cc4cc(F)ccc4F)cc3)c12.O=C(O)C(F)(F)F [SB-731254-M]	0	13	1	0	23	20	53	0	0	17	21	15	8	0	0	14	15	0	0	6
Cl.N#CCc1ccc(Nc2nccc(Nc3ccc(Oc4ccccc4)cc3)n2)cc1 [GW639905]	21	23	0	0	96.1	0	17	31	34	0	0	0	0	0	1	0	0	16	4	0
COc1cccc(C2=C(Nc3cccc(O)c3)C(=O)NC2=O)c1 [SB-390771]	49	0	17	0	18	22	3	3	5	0	21	0	21	2	84	0	8	28	84	7
Cc1ccccc1CC(=O)N1CCc2cc(-c3cn(C)c4ncnc(N)c34)ccc21 [GSK2603346]	8	31	100	100	63	0	69	10	14	2	11	0	20	0	0	4	0	6	24	0
CN(C)c1ncnc2nc[nH]c12 [SKF-31736]	0	0	0	0	0	26	10	58	31	0	1	0	0	11	0	0	39	0	0	0
CN(c1ccc2c(c1)nc(NCc1ccccc1)n2C)c1ccnc(Nc2ccc(CS(C)(=O)=O)cc2)n1.Cl [GW811603]	50	0	44	100	0	49	24	20	47	57	7	0	0	0	2	0	0	24	0	23
CNc1nccc(-c2ccc3c(N)n[nH]c3c2)n1 [GSK2206003]	98.2	85	82	8	0	41	0	52	62	22	3	91.8	19	63	22	22	38	0	14	5
COC(=O)Nc1nc2ccc(Oc3ccc(CC(=O)Nc4cc(C(F)(F)F)ccc4F)cc3)cc2[nH]1 [GW680903]	0	0	8	84	48	8	0	31	12	0	0	0	1	0	65	4	0	5	4	0
N#CC1(c2cccc(C(=O)Nc3cccc(Oc4ccc5nc(NC(=O)C6CC6)sc5n4)c3)c2)CC1	0	0	0	15	55	0	0	0	0	1	0	2	0	0	0	25	15	1	25	21
CCOc1nccc(-c2c(-c3ccc(F)cc3)ncn2C2CCNCC2)n1 [SB-249175]	44	24	42	23	31	53	8	53	19	11	8	32	100	0	16	20	52	39	17	20
O=C(Nc1n[nH]c2nc(-c3ccccc3O)ccc12)C1CC1 [SB-711880]	43	0	33	70	0	40	0	0	0	0	0	7	0	0	4	0	54	0	11	31
CC(C)NCC(Cc1ccccc1)NC(=O)c1cc(Br)c(-c2ccnc3[nH]ccc23)s1.Cl.Cl (centres unmarked) [GSK1383281]	72	84	60	0	0	15	9	99.6	99.6	46	76	0	48	22	50	0	25	0	16	6
O=C(Nc1n[nH]c2nc(-c3ccccc3)ccc12)C1CC1 [SB-708999]	35	1	37	63	0	2	0	21	12	0	5	0	13	4	0	0	0	32	4	0
CCn1cnc2c(NCc3ccccc3)ncnc21 [SKF-96418]	0	0	0	0	0	13	28	56	16	0	13	0	11	0	0	0	30	0	0	0
Nc1ncc(-c2ccc3nccc(-c4ccncc4)c3c2)cc1S(=O)(=O)N1CCCCC1 [GSK1693850]	30	89	41	31	22	5	25	11	13	43	0	0	9	17	0	37	0	0	17	24
CC(C)c1nc(-c2cccc(NS(=O)(=O)c3c(F)cccc3F)c2)c(-c2ccnc(Nc3ccc(N4CCOCC4)nc3)n2)s1.Cl [GSK1723980]	25	0	2	0	97.7	2	81	6	0	0	0	0	0	0	83	1	15	0	27	0
Fc1cc(Cl)ccc1Nc1ccnc2cc(-c3ccc(CN4CCSCC4)o3)ccc12 [GW560106]	9	0	0	0	94.7	0	0	29	32	20	18	0	23	0	0	25	0	48	0	6
Cc1ccc(Nc2ccnc(Nc3ccc(C)c(F)c3)n2)cc1O.Cl [GW582868]	19	2	4	1	55	13	0	22	16	33	0	0	0	21	0	0	0	0	9	0
Cn1cc(-c2cnc(N)c3c(-c4ccc5c(c4)CCN5C(=O)Cc4ccccc4)csc23)cn1 [GSK2593074]	33	0	6	100	96.1	100	55	0	11	0	1	38	0	2	9	42	0	9	0	7
